PubChem BioAssay (NCI)
The panel holds about 83,000 compounds, 20% with a hit somewhere; the sample as a whole holds those more often.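 Note: values are percent growth. 100 is the growth of untreated cells, values between 100 and 0 indicate rising inhibition; between -100 and 0 indicates cell death.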 A number with no mark means an inactive call. Activity calls are given as the source filed them. The calls were made as follows: active = growth percent below 10; inactive = the rest.

How the values were obtained:
Assay in all cases: NCI-60 one-dose screen, 48 h (100 = growth as untreated, 0 = no growth, -100 = all killed)
[1] = system: SR leukemia; conditions: 10 µM unless noted
[2] = system: RPMI-8226 leukemia; conditions: 10 µM unless noted
[3] = system: OVCAR-8 ovarian; conditions: 10 µM unless noted
[4] = system: OVCAR-5 ovarian; conditions: 10 µM unless noted
[5] = system: OVCAR-4 ovarian; conditions: 10 µM unless noted
[6] = system: SK-OV-3 ovarian; conditions: 10 µM unless noted
[7] = system: IGROV1 ovarian; conditions: 10 µM unless noted
[8] = system: OVCAR-3 ovarian; conditions: 10 µM unless noted
[9] = system: HS 578T breast; conditions: 10 µM
[10] = system: NCI/ADR-RES ovarian; conditions: 10 µM unless noted
[11] = system: T-47D breast; conditions: 10 µM unless noted
[12] = system: BT-549 breast; conditions: 10 µM unless noted
[13] = system: MDA-MB-435 melanoma; conditions: 10 µM unless noted
[14] = system: SW-620 colon; conditions: 10 µM unless noted
[15] = system: MCF7 breast; conditions: 10 µM unless noted
[16] = system: HCT-116 colon; conditions: 10 µM unless noted
[17] = system: KM12 colon; conditions: 10 µM unless noted
[18] = system: HCC-2998 colon; conditions: 10 µM unless noted

Row | Structure (SMILES) | growth [1] | growth [2] | growth [3] | growth [4] | growth [5] | growth [6] | growth [7] | growth [8] | growth [9] | growth [10] | growth [11] | growth [12] | growth [13] | growth [14] | growth [15] | growth [16] | growth [17] | growth [18]
1 | CCc1ccc2c(c1)N(CCO)C1=C(C(=O)OC1)C2c1cccc(Br)c1 (stereo not given) | 28.6% | 24.7% | 33.7% | 36.4% | 59.9% | 28.1% | 39.3% | -10.6% (active) | 3.25% (active) | 9.74% (active) | 47.5% | 46.6% | -62.5% (active) | 26.8% | 21.1% | 26.9% | 19.2% | –
2 | CCOC(CN1CCN(CC(C)C(=O)c2ccccc2)CC1)c1ccccc1 (stereo not given) | 99.3% | 88.8% | 104% | 110% | 93.4% | 105% | 104% | 112% | 115% | 106% | 92.8% | 115% | 102% | 106% | 80.6% | 109% | 104% | 115%
3 | O=C1OCC2=C1C(c1ccc(Cl)c(Cl)c1)c1cc3c(cc1N2CCO)CCC3 (stereo not given) | 33.7% | 22% | 23.5% | 35.3% | 50% | 38.6% | 30.1% | -42% (active) | 5.2% (active) | 4.51% (active) | 63.3% | 44.8% | -38.6% (active) | 24.5% | 20.4% | 18.3% | 9.04% (active) | –
4 | COc1ccc(C2C3=C(COC3=O)N(CCO)c3cc(OC)c(OC)cc32)cc1 (stereo not given) | 93.1% | 96.1% | 108% | 104% | 105% | 106% | 119% | 109% | 106% | 105% | 91.3% | 100% | 112% | 101% | 103% | 103% | 106% | –
5 | O=C(CCc1nc2sc3c(c2c(=O)[nH]1)CCC3)NCc1cn(-c2ccccc2)nc1-c1ccccc1 | -18% (active) | 90% | 44.3% | 86.2% | -48% (active) | 68.5% | 93% | 16.9% | 48.4% | 69.5% | -0.261% (active) | 95.6% | 76.1% | 28.7% | 34.1% | -27.1% (active) | 85.3% | 87.5%
6 | COc1cccc2nc(Nc3cccc(NC(=O)c4ccc(N5CCN(C)CC5)c(C(F)(F)F)c4)c3)ccc12 | -7.69% (active) | 7.17% (active) | 30.7% | 61.5% | 39.5% | 81.7% | 28.6% | 29.6% | 32.6% | 43.9% | 36.7% | 67% | 19.9% | -33.3% (active) | -12.9% (active) | 6.56% (active) | -7.59% (active) | -7.74% (active)
7 | COc1ccc(/C(=C\c2cc(OC)c(OC)c(OC)c2)C(=O)N2CCNCC2)cc1 | 94.6% | 95.1% | 105% | 102% | 110% | 108% | 102% | 108% | 102% | 98.3% | 82.8% | 104% | 98.2% | 97.6% | 95.5% | 94.5% | 94.2% | 104%
8 | COc1ccc2[nH]c(C(=O)OCc3ccc4cccc(O)c4n3)cc2c1 | -3.51% (active) | -45.9% (active) | 0.942% (active) | -66.6% (active) | -59.2% (active) | 68.4% | -91.2% (active) | -84.8% (active) | -8.82% (active) | -18.9% (active) | -53.9% (active) | -79.3% (active) | -86.2% (active) | -72.8% (active) | -39% (active) | -77.7% (active) | 10.7% | –
9 | COc1ccc2cc(-c3nc(C)c(C(C)=O)c(-c4ccc(C)cc4)n3)ccc2c1 | 108% | 86.9% | 93.4% | 93.1% | 92% | 97.5% | 101% | 94.3% | 86% | 92.5% | 72.1% | 82.3% | 89.1% | 91.3% | 88.3% | 86.3% | 91.7% | –
10 | COc1cc2nccc(Oc3ccc(NC(=O)C4(C(=O)Nc5ccc(F)cc5)CC4)cc3)c2cc1O | 41.3% | 52.8% | 73.7% | 80.8% | 37.1% | 86.5% | 52.1% | 78.7% | 42.7% | 71.7% | 55.3% | 79.9% | 52.6% | 34.4% | – | 52% | 22.5% | 79.3%
11 | C/C(=N\OC(=O)Nc1cccc(Cl)c1)c1ccccc1 | 74% | 95.8% | 104% | 91% | 94.7% | 108% | 115% | 113% | 86.4% | 108% | 95.9% | 105% | 93.1% | 95.3% | – | 103% | 109% | 116%
12 | O=C(Nc1ccccc1)C(CCCCN1C(=O)c2ccccc2C1=O)N1C(=O)c2ccccc2C1=O (stereo not given) | 92.7% | 86.2% | 103% | 103% | 106% | 107% | 110% | 107% | 106% | 98.6% | 105% | 104% | 108% | 102% | 101% | 107% | 100% | –
13 | COc1ccc(-n2nc(C(=O)NCC(=O)Nc3nc4cc(OC)ccc4s3)c3ccccc3c2=O)cc1 | 86.8% | 39.1% | -12.4% (active) | 44.6% | -20.4% (active) | -18.5% (active) | -3.66% (active) | 3.53% (active) | -4.47% (active) | 1.75% (active) | 17% | -23.4% (active) | 42.5% | 47.6% | -6.52% (active) | 2.56% (active) | 18.2% | –
14 | O=C1OCC2=C1C(c1cccc(Br)c1)c1cc3c(cc1N2CCO)OCCO3 (stereo not given) | 29.8% | 21.4% | 9.03% (active) | 39.5% | 53.4% | 32.3% | 18.3% | -61.5% (active) | 8.74% (active) | 8.43% (active) | 76.9% | 21.4% | -40.4% (active) | 21.3% | 18.2% | 6.29% (active) | -33.9% (active) | –
15 | COc1ccc(C(=O)c2cc(C)c(OC)c(C)c2)cc1OC(=O)CCl | 2.99% (active) | 11.2% | 6.89% (active) | 39.6% | 47.4% | 20.6% | 25.7% | -15.5% (active) | 44.4% | 7.11% (active) | 62.7% | 15.2% | -23.5% (active) | 26.5% | 19.2% | 6.62% (active) | 12.2% | –
16 | CCc1ccc2c(c1)N(CCO)C1=C(C(=O)OC1)C2c1cccc(Cl)c1 (stereo not given) | 20.2% | 20.3% | 27% | 30.3% | 63.8% | 27.2% | 31.2% | -35.9% (active) | 7.46% (active) | 8.16% (active) | 52.1% | 42.1% | -57.3% (active) | 26% | 24.5% | 15.3% | 13.4% | –
17 | N=c1n(Cc2ccccc2)c(N)cc(=O)n1Cc1ccccc1 | 1.6% (active) | 42.6% | 20% | 68.8% | 34.1% | 21.4% | 37.9% | 0.156% (active) | -1.73% (active) | 10.6% | 26.7% | 3.02% (active) | 37.2% | 20.7% | 23.4% | 8.12% (active) | 39.2% | –
18 | COc1ccc(NC(=O)/C=C/c2ccc(NC(=O)N3CCCC3)cc2)cn1 | 106% | 99.5% | 101% | 113% | 101% | 101% | 105% | 103% | 95.9% | 107% | 99.9% | 97.4% | 103% | 106% | 91.7% | 103% | 103% | –
